Compounds with a hit are over-represented: about 2.3% of the library has one in this group of screens.
CHO-K1 Ca ag = counter-screen for M1 agonists: effect in parental CHO-K1 cells | Fluo-8 calcium fluorescence; scaled to maximal ATP response, vehicle zero | activation, % at 3 µM | 0.48% of 360,000 active; in the data active = activation above about 15%;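 note: untransfected CHO-K1 host cells lacking M1 receptor as counterscreen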
M1 PAM parental = nonselective calcium activators in parental CHO-K1 cells, primary screen, counter-screen for M1 PAM project, cell-based, Fluo-8 calcium fluorescence, full deck, 1536-well; 0.02% of 360,000 active; activation, % at 3 µM; ATP EC20; 0% at ATP EC20, 100% at ATP max;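 active = activation above the run cutoff, the mean activation of all test compounds plus 3 SD, cut at about 40% in these data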;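 note: peak over basal fluorescence ratio in a 140 s read after ATP addition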
M1 antag = human M1 muscarinic receptor antagonists, primary screen, CHO-K1 cells, Fluo-8 calcium fluorescence, 1536-well; 1.3% of 360,000 active; CHO-K1 hM1, ACh EC80 antagonist; inhibition, % at 3 µM;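 active = percent inhibition above its own plate's cutoff, namely the mean of that plate's compound wells plus 3 SD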;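 note: peak over basal fluorescence ratio during 140 s after agonist addition; 0% = ACh EC80 plus DMSO and 100% = DMSO alone without agonist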
Target sequence (P11229 whole entry, looked up): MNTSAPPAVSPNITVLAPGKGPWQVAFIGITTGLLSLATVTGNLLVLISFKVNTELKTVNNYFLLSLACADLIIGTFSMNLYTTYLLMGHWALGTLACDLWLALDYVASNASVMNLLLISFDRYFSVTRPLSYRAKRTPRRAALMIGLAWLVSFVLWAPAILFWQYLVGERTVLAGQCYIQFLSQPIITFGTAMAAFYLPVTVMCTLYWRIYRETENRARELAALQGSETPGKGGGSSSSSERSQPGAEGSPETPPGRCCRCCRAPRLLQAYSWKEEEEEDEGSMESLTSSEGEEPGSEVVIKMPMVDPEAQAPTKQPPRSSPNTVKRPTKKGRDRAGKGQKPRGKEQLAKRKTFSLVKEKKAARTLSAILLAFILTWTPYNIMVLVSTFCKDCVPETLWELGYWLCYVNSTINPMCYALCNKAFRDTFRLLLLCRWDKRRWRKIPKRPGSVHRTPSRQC
M1 PAM = human M1 muscarinic receptor positive allosteric modulators, primary screen, CHO-K1 cells, Fluo-8 calcium fluorescence, 1536-well; Muscarinic acetylcholine receptor M1 (Homo sapiens), P11229; CHO-K1 hM1, ACh EC20; 0% = ACh EC20, 100% = maximal ACh; activation, % at 3 µM; 0.088% of 360,000 active; in the data active = activation above about 19%, passing the limit was not always enough
CHO-K1 Ca antag = M1 antagonist counterscreen hit in parental CHO-K1 cells | ATP-induced calcium, Fluo-8 fluorescence | inhibition, % at 3 µM | 0.6% of 360,000 active | AID 602250;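 active = inhibition above a per-plate cutoff, the plate's mean sample inhibition plus 3 SD, cut at about 24% in these data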;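 note: 0% = DMSO plus EC80 ATP and 100% = DMSO alone without ATP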
CHRM1 agonist = human M1 muscarinic receptor agonists, primary screen, Fluo-8 calcium fluorescence, CHO-K1 cells, HTS. CHO-K1 hM1, agonist mode; 0% DMSO, 100% acetylcholine EC100. activation, % at 3 µM. AID 588814, 2011. 0.33% of 360,000 active;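 active = activation above the run's mean compound activation plus 3 SD, cut at about 16% in these data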;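 note: peak over basal fluorescence ratio within a 140 s kinetic read after compound addition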
* marks the source's active call; other numbers are inactive results; . = no result given.

SMILES	CHO-K1 Ca ag	M1 PAM parental	M1 antag	M1 PAM	CHO-K1 Ca antag	CHRM1 agonist
CC(C)(C)N(Cc1ccccc1)C(=O)c1ccc(Br)o1	0	6	-5	4	-14	-7
CN(c1ccccc1)S(=O)(=O)c1ccc(NC(=O)c2ccc(F)cc2)cc1	19*	4	13	-13	3	1
COc1ccc(C(CNC(=O)CCNS(=O)(=O)c2ccccc2)N2CCOCC2)cc1 (stereo not given)	0	-14	30*	-13	9	-4
CC(=O)Nc1ccc(Nc2ncnc3c2cnn3-c2ccc(C)cc2C)cc1	0	-6	-7	11	26*	-3
COc1cccc(CN2CCC2(C)C(=O)Nc2cccc3cccnc23)c1F (stereo not given)	-1	10	-8	10	-9	-1
C=C1CC(C(=O)N/N=C/c2ccc(O)cc2)C1	0	-15	13	-8	25*	-5
CC(=O)c1cccc(OCc2cc(C(=O)NCCC3=CCCCC3)no2)c1	6	22	4	-6	-13	-2
CCOC(=O)NC(=O)/C(C#N)=C\Nc1sccc1C(=O)OC	18*	9	3	6	0	0
Cc1c(OCC(=O)NCC(O)c2ccccc2)ccc2c3c(c(=O)oc12)CCCC3 (stereo not given)	9	4	1	-2	-15	-1
O=C(c1ccccc1)c1ccc(O)cc1O	16*	2	-10	9	-3	9
Cc1ccc(C(=O)NC(=S)NNC(=O)c2ccccc2)cc1	20*	-32	5	-10	35*	36*
COc1ccccc1NC(=O)N1CCc2[nH]c3ccc(Cl)cc3c2C1	0	13	-4	-1	-7	22*
O=[N+]([O-])CC(c1ccccc1)c1c[nH]c2ccccc12 (stereo not given)	0	7	-15	13	-7	-2
CN(C)C(CNC(=O)CCc1nc2cc(Cl)ccc2n(Cc2ccccc2)c1=O)c1ccccc1 (stereo not given)	1	-1	27*	-23	-12	-8
CCSC1=NSC2=NC(=O)/C(=C\c3coc4ccccc4c3=O)C(=N)N12	59*	-14	61*	-27	48*	87*
CN(C)CCCN(Cc1ccccc1)C(=S)NCc1ccccc1	4	17	2	3	-15	-4
CCCN1CCN(CCCNC(=O)c2ccc3c(c2)NC(=O)c2ccccc2S3)CC1	0	6	42*	-20	-6	-5
Cc1cc(NS(=O)(=O)c2ccc(NC(=O)c3c(F)c(F)c(F)c(F)c3F)cc2)nc(C)n1	1	11	-12	8	-4	-2
CCN(CC)C1=CC2=CC(=C(C#N)C#N)CCC2CC1 (stereo not given)	99*	-14	63*	-32	67*	230*
CNc1cncc(-c2cccc(OC)c2F)n1	0	27	-13	9	-19	-6
COc1ccc(-c2c(-c3ccc(O)cc3O)n[nH]c2C(F)(F)F)cc1	0	-20	3	17	12	5
O=C(NCC1COc2ccccc2O1)C1CCCN(S(=O)(=O)c2cccc3nsnc23)C1 (stereo not given)	4	11	-4	5	-9	-1
CC(=O)Nc1ccc(C2NC(=O)CCC2[N+](=O)[O-])cc1 (stereo not given)	1	-12	2	-1	-13	0
N#Cc1c(-c2ccccc2Cl)cc(C2CC2)nc1N	25*	43*	-3	8	-17	42*
O=C(Cn1cccc1C(=O)c1ccccc1)NCc1cccc(Cl)c1	-1	21	11	-3	-19	-6
SMILES	CHO-K1 Ca ag	M1 PAM parental	M1 antag	M1 PAM	CHO-K1 Ca antag	CHRM1 agonist
CCCN(C)C1CN(Cc2cn(Cc3ccccc3)nn2)S(=O)(=O)C1 (stereo not given)	0	2	.	.	-17	.
CC(C)n1c(NCc2ccccc2O)nc2ccccc21	23*	17	-8	9	1	-4
Cc1ccccc1NC(=O)COC(=O)c1ccc(S(C)(=O)=O)c([N+](=O)[O-])c1	0	-9	4	4	4	-4
O=C(NCCc1cccnc1)C1CCC(=O)N(Cc2ccc(Cl)cc2)C1 (stereo not given)	0	-8	-15	12	-19	-4
Fc1ccc(-c2nnc3ccc(N4CCCC4)nn23)cc1	1	13	102*	-30	7	-5
CC1CCN(C(=O)CCn2c(=O)oc3ccc(Cl)cc32)CC1	0	-1	-22	28*	6	2
COc1ccc(C(=O)C2CCCN(C(=O)Cn3cncn3)C2)cc1OC (stereo not given)	1	-13	-4	2	-7	-2
C=CCn1c(SCc2c(Cl)cccc2Cl)nnc1-c1cccnc1	1	9	-5	5	1	0
Cc1nn(-c2ccccc2)nc1C(=O)OCC(=O)N1CCC(C)CC1	1	1	4	-4	-5	-4
CCOc1cc(C(=S)N2CCOCC2)ccc1OS(=O)(=O)c1ccccc1[N+](=O)[O-]	2	22	-5	4	1	-4
O=C(c1cc(-c2ccccc2Cl)on1)N1CCN(C(=O)c2ccco2)CC1	0	15	-44	14	-13	2
Cc1ccc(C)c(NC(=O)Nc2ccc3c(c2)OCO3)c1	0	-15	-16	12	29*	-4
COc1ccc(C(=O)CSc2nnc(-c3cccs3)n2-c2ccccc2)cc1	1	15	-3	4	-18	-3
CCCC[C@@H]1Cc2[nH][nH]c(=O)c2[C@H](c2cccc3ccccc23)O1	3	17	.	.	-21	.
O=C1c2ccccc2C(=O)N1CN(C(=O)c1ccccc1)c1ccc(O)cc1	22*	6	5	8	12	-4
CN(c1ccccc1C(=O)Nc1ccc(S(=O)(=O)N2CCOCC2)cc1)S(=O)(=O)c1ccccc1	1	-12	43*	-27	11	-11
Cc1c(NC(=S)NC(=O)c2ccc(Cl)cc2)c(=O)n(-c2ccccc2)n1C	6	14	20	-8	-2	-3
Nc1c(C(=O)NCc2ccccc2)nnn1Cc1ccc(F)cc1	4	17	-5	4	-9	20*
COc1ccc(CN2CCCC(C(=O)c3ccc(SC)cc3)C2)cc1Cn1cccn1 (stereo not given)	2	-19	88*	-25	18	-4

Compound activity as filed in PubChem.
